Laboratory results taken from PubChem BioAssay AID1159580 (chemical genetic matrix, 2015).
“And” between values parts separate entries of the source, which are not always exact repeats. Equal entries are not always repeated. The whole screen tested about 5,500 compounds, of which about 2,000 (36%) were called active. Not shown: some 18% with an inconclusive outcome. No stated cut-off is given here; in the data, active means normalized growth mostly below about 0.91 (no sharp cut-off); inconclusive means no clear call, values can overlap the other calls; inactive means mostly above about 0.92. Some of the results follow.

Assay: chemical genetic growth profiling, strain panel (AID 1159580);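 further: tested at 20 µM; growth read once vehicle control cultures reached saturation at 30 °C; 1 = growth at the plate median or of vehicle wells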
Settings: S. cerevisiae deletion strains, growth OD

Measured: normalized growth

NCCc1cnc[nH]1
inactive: locus YAL021C, strain ccr4, stronger effect = lower value 1.01 | locus YAL026C, strain drs2, stronger effect = lower value 1.01 | locus YAL030W, strain snc1, stronger effect = lower value 1.01 | locus YAL040C, strain CLN3, stronger effect = lower value 0.978 | locus YBL061C, strain skt5, stronger effect = lower value 1.02 | locus YBR009C, strain hhf1, stronger effect = lower value 1 | locus YBR021W, strain FUR4, stronger effect = lower value 1 | locus YBR023C, strain chs3, stronger effect = lower value 1.02 | locus YBR171W, strain sec66, stronger effect = lower value 1.03 | locus YBR229C, strain ROT2, stronger effect = lower value 1.01 | locus YBR231C, strain swc5, stronger effect = lower value 0.976 | locus YBR279W, strain paf1, stronger effect = lower value 1.02 | locus YCL011C, strain gbp2, stronger effect = lower value 1.03 | locus YCL016C, strain dcc1, stronger effect = lower value 1.01 | locus YCL029C, strain bik1, stronger effect = lower value 1.01 | locus YCL061C, strain MRC1, stronger effect = lower value 1.02 | locus YCL069W, strain vba3, stronger effect = lower value 1.01 | locus YCR088W, strain abp1, stronger effect = lower value 1.01 | locus YDL005C, strain med2, stronger effect = lower value 1.02 | locus YDL035C, strain GPR1, stronger effect = lower value 0.988 | locus YDL040C, strain nat1, stronger effect = lower value 1.02 | locus YDL074C, strain BRE1, stronger effect = lower value 1 | locus YDL101C, strain DUN1, stronger effect = lower value 1.01 | locus YDL185W, strain tfp1, stronger effect = lower value 1.02 | locus YDL192W, strain arf1, stronger effect = lower value 1.03 | locus YDR001C, strain nth1, stronger effect = lower value 1.01 | locus YDR069C, strain doa4, stronger effect = lower value 0.993 | locus YDR101C, strain arx1, stronger effect = lower value 0.997 | locus YDR137W, strain rgp1, stronger effect = lower value 1.03 | locus YDR159W, strain sac3, stronger effect = lower value 0.995 | locus YDR162C, strain NBP2, stronger effect = lower value 0.998 | locus YDR195W, strain ref2 0.994 | locus YDR297W, strain sur2, stronger effect = lower value 1.04 | locus YDR318W, strain mcm21, stronger effect = lower value 1.02 | locus YDR334W, strain swr1, stronger effect = lower value 1.02 | locus YDR335W, strain msn5, stronger effect = lower value 1.02 | locus YDR363W, strain ESC2, stronger effect = lower value 0.998 | locus YDR388W, stronger effect = lower value 1.01 | locus YDR392W, strain spt3, stronger effect = lower value 1 | locus YDR502C, strain sam2, stronger effect = lower value 1.01 | locus YEL003W, strain gim4, stronger effect = lower value 1.03 | locus YEL037C, strain rad23, stronger effect = lower value 1.02 | locus YEL061C, strain CIN8 (second series), stronger effect = lower value 1.02 | locus YEL061C, strain CIN8, stronger effect = lower value 0.995 | locus YER002W, strain NOP16, stronger effect = lower value 0.994 | locus YER015W, strain faa2, stronger effect = lower value 1.01 | locus YER016W, strain bim1, stronger effect = lower value 1 | locus YER110C, stronger effect = lower value 1.02 | locus YER111C, strain swi4, stronger effect = lower value 1.02 | locus YER155C, strain BEM2 (second series), stronger effect = lower value 1.03 | locus YER155C, strain BEM2, stronger effect = lower value 1.01 | locus YER167W, strain BCK2, stronger effect = lower value 0.989 | locus YFR010W, strain ubp6, stronger effect = lower value 1.01 | locus YGL078C, strain dbp3, stronger effect = lower value 1.02 | locus YGL086W, strain mad1, stronger effect = lower value 1 | locus YGL167C, strain pmr1, stronger effect = lower value 1.01 | locus YGL173C, strain kem1, stronger effect = lower value 1 | locus YGL227W, strain vid30, stronger effect = lower value 1.01 | locus YGL240W, strain doc1, stronger effect = lower value 1.01 | locus YGL248W, strain PDE1, stronger effect = lower value 1.01 | locus YGL253W, strain hxk2, stronger effect = lower value 1.01 | locus YGR078C, strain PAC10, stronger effect = lower value 1 and 0.997 | locus YGR135W, strain pre9, stronger effect = lower value 1.02 | locus YGR252W, strain gcn5, stronger effect = lower value 1.04 | locus YHR013C, strain ard1, stronger effect = lower value 1.06 | locus YHR027C, strain rpn1, stronger effect = lower value 1.01 | locus YHR030C, strain SLT2, stronger effect = lower value 0.985 and 1 | locus YHR079C, strain IRE1 (second series), stronger effect = lower value 1.01 | locus YHR079C, strain IRE1, stronger effect = lower value 1.03 | locus YHR094C, strain hxt1, stronger effect = lower value 1.01 | locus YHR129C, strain ARP1, stronger effect = lower value 1.01 | locus YHR142W, strain chs7, stronger effect = lower value 1.01 | locus YHR200W, strain rpn10, stronger effect = lower value 1.02 | locus YIL066C, strain RNR3, stronger effect = lower value 1.01 | locus YIL073C, strain SPO22, stronger effect = lower value 1.03 | locus YIL125W, strain kgd1, stronger effect = lower value 1.02 | locus YIR030C, strain dcg1, stronger effect = lower value 1.01 | locus YJL092W, strain hpr5, stronger effect = lower value 1.02 | locus YJL095W, strain BCK1 (second series), stronger effect = lower value 1.02 | locus YJL095W, strain BCK1, stronger effect = lower value 1.01 and 0.999 | locus YJL115W, strain asf1, stronger effect = lower value 1.02 | locus YJL129C, strain trk1, stronger effect = lower value 1.03 | locus YJL134W, strain LCB3, stronger effect = lower value 0.995 | locus YJL154C, strain vps35, stronger effect = lower value 1.03 | locus YJL164C, strain tpk1, stronger effect = lower value 1.02 | locus YJL166W, strain qcr8, stronger effect = lower value 1.03 | locus YJL168C, strain set2, stronger effect = lower value 1.01 | locus YJL187C, strain SWE1 (second series), stronger effect = lower value 1 | locus YJL187C, strain SWE1, stronger effect = lower value 1.01 | locus YJR043C, strain POL32, stronger effect = lower value 1
